According to PubChem BioAssay AID1035475 (Broad Institute, 2014):
Entries with a potency or affinity are not part of this list. Results filed as inconclusive are left out. Unmarked numbers belong to inactive results.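 The calls were made as follows: active = fluorescent signal drops by 40% or more, counted as a hit; inconclusive = no clear call, values can overlap the other calls; inactive = the rest, including any activity in the opposite direction.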

experiment: blockers of FN fibrillogenesis by fibroblasts – AH1F cells, Alexa488-FN fluorescence, cherry-picks, dose response (AID 1035475); conditions: Alexa488-fibronectin deposition fluorescence, overnight; series mostly up to 35 µM; activity change, negative = inhibition: at the top concentration;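 also: AH1F fibroblasts incorporating labeled fibronectin into their extracellular matrix; 0% = neutral control wells and -100% = wells without labeled fibronectin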

Row | Compound | activity change, negative = inhibition
1 | CO[C@@H]1CN(C)C(=O)c2cc(NC(=O)Nc3ccc(Cl)c(Cl)c3)ccc2OC[C@H](C)NC[C@H]1C | -1.63%
2 | Cc1ccc(CS(=O)Cc2ccc(C(=O)NC3CCCC(C)C3C)o2)cc1 (configuration not stated) | -16.8%
3 | C[C@@H](O)C#Cc1ccc2c(c1)O[C@@H](CN(C)C)[C@@H](C)CN([C@@H](C)CO)S2(=O)=O | 21.2%
4 | C[C@H](CO)N1C[C@H](C)[C@@H](CN(C)Cc2ccc(-c3ccccc3)cc2)Oc2ccc(NC(=O)C3CCCCC3)cc2C1=O | 20.7%
5 | COCC(=O)Nc1ccc2c(c1)C(=O)N(C)[C@H]1CC[C@H](CC(=O)NCc3ccccc3Cl)O[C@@H]1CO2 | 27.3% [at 30 µM]
6 | O=C(Nc1ccccc1F)N1C[C@H]2[C@@H](c3ccccc31)[C@@H](CO)N2C(=O)C1CC1 | 25.7%
7 | O=C(C[C@@H]1C[C@@H]2c3cc(NC(=O)c4ccc5c(c4)OCO5)ccc3O[C@@H]2[C@@H](CO)O1)NCc1ccc(Oc2ccccc2)cc1 | -10.1%
8 | C[C@H](CO)N1C[C@H](C)[C@H](CN(C)C(=O)Nc2cccc3ccccc23)Oc2c(NC(=O)Nc3ccc(C(F)(F)F)cc3)cccc2C1=O | 14.8%
9 | O=C(Nc1ccc(Cl)cc1)N1C[C@H]2[C@@H](c3ccccc31)[C@H](CO)N2CC1CCCC1 | 40.8%
10 | CO[C@H]1CN(C)C(=O)c2cc(NC(=O)Nc3ccc(Cl)c(Cl)c3)ccc2OC[C@H](C)NC[C@@H]1C | -15.6%
11 | O=S(=O)(c1ccccc1F)N1CC[C@@H]2[C@H](CO)Nc3ccc(-c4cccc(F)c4)cc3[C@@H]21 | 21.5%
12 | O=S(=O)(c1ccccc1F)N1CC[C@H]2[C@H](CO)Nc3ccc(-c4cccc(F)c4)cc3[C@H]21 | 11.5%
13 | COC(=O)C[C@H]1CC[C@@H]2[C@@H](COc3ccc(NC(=O)Cc4cccs4)cc3C(=O)N2C)O1 | 33%
14 | O=S(=O)(c1cccc(F)c1)N1CC[C@@H]2[C@H]1c1cc(-c3cccc(F)c3)ccc1N[C@@H]2CO | 10.5%
15 | N#C[C@H]1[C@@H](c2ccccc2C2=CCCCC2)[C@H](CO)N1S(=O)(=O)c1ccccc1 | 34.4% [at 30 µM]
16 | COC(=O)C[C@H]1CC[C@H]2[C@@H](COc3ccc(NC(=O)Cc4cccs4)cc3C(=O)N2C)O1 | 28%
17 | CO[C@H]1CN(C)C(=O)c2ccc(NC(=O)c3ccc(-c4ccccc4)cc3)cc2OC[C@H](C)NC[C@H]1C | 21.2%
18 | C[C@@H]1CN([C@@H](C)CO)C(=O)c2cc(NC(=O)CCCN(C)C)ccc2O[C@H]1CN(C)Cc1ccc(-c2ccccc2)cc1 | -2.69%
19 | Cc1cccc(NC(=O)Nc2ccc(S(=O)(=O)Nc3onc(C)c3C)cc2)c1 | -8.12%
20 | COCC(=O)Nc1ccc2c(c1)C(=O)N(C)[C@H]1CC[C@H](CC(=O)NCc3ccccc3Cl)O[C@H]1CO2 | 12.8%
21 | Cc1ccc(S(=O)(=O)N2CC[C@H]3[C@H](CO)Nc4ccc(-c5cccc(C(=O)N(C)C)c5)cc4[C@H]32)cc1 | -23.6%
22 | Cc1ccc(S(=O)(=O)N2CC[C@@H]3[C@H](CO)Nc4ccc(-c5cccc(C(=O)N(C)C)c5)cc4[C@@H]32)cc1 | -8.78%
